Calls of active or inactive are those of the source.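 The calls were made as follows: active = viability loss from added drug above about 55%, and viability with drug at most 40%, in both replicates (limit read from the data, passing the limit was not always enough); inconclusive = both conditions met in only one replicate; inactive = neither replicate meets both conditions.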
Test: reversal of MRP1-mediated doxorubicin resistance, pilot screen, H69AR cells, doxorubicin co-treatment (AID 601)
Details: H69AR cells + 2 uM doxorubicin, CellTiter-Glo, 72 h; at 10 µM; stronger effect = higher value

With `O=C(CCCCCn1c(SCc2ccncc2)nc2ccccc2c1=O)NCc1ccco1` the differential viability (reversal) was -13% (inactive).
For `CCSc1nnc(NC(=O)c2nn(C(C)C)c(=O)c3ccccc23)s1`, the differential viability (reversal) was -9.27% (inactive).
In the case of `CN(C)c1ccc2c(c1)OC(N)=C(C#N)C2c1cccc(F)c1` (stereo not drawn), the differential viability (reversal) is reported as -41% (inactive).
In the case of `CN(C)c1ccc(NC(=O)c2cc3c(=O)n4ccccc4nc3n2C)cc1`, the differential viability (reversal) is reported as -3.47% (inactive).
For `CC(CN1CCN(C)CC1)OC(=O)c1ccc(Cl)cc1Cl` (stereo not drawn), the differential viability (reversal) was 14% (inactive).
With `COc1ccccc1Nc1ncnc2c1cnn2-c1cccc(C)c1` the differential viability (reversal) was 10.9% (inactive).
In the case of `NCCN1CCN(CCN)CC1`, the differential viability (reversal) is reported as 12.2% (inactive).
In the case of `CCOc1ccc2nc(NC(=O)CSc3nnnn3C3CCCCC3)sc2c1`, the differential viability (reversal) is reported as 4.67% (inactive).

Same assay, conditions: H69AR cells + 2 uM doxorubicin, CellTiter-Glo, 72 h; measured here: viability with 2 uM doxorubicin; at 10 µM; stronger effect = lower value

Point of comparison: `CCN(C1CCCCC1)S(=O)(=O)c1ccc(OC)c(C)c1`, viability 77.4%. Against it:
- Cn1c(=O)c2c(nc(N3CCCCC3)n2CCSc2nc3ccccc3o2)n(C)c1=O — higher, 80.4%
- CCOC(=O)C1=C(C)N=c2s/c(=C\c3cccn3C)c(=O)n2C1c1cccc(OC)c1OC (stereo not drawn) — higher, 89%
- C=CCn1c(SCC(=O)O)nnc1-c1cccc(Cl)c1 — higher, 96.3%
- Cc1ccc(S(=O)(=O)N2CCC(C(=O)NCCN3CCCCCC3)CC2)cc1 — higher, 84.6%
- CCOC(=O)c1sc(N2C(=O)C(O)=C(C(=O)c3ccco3)C2c2ccccc2)nc1C (stereo not drawn) — higher, 82.9%
- COc1cc(C)nc(NS(=O)(=O)c2ccc(C)cc2)n1 — higher, 86.2%
- CCCCC(=O)Nc1nn(CCC)c2nc3ccccc3cc12 — higher, 102%
- CCCCCOC(=O)CSc1nnc(-c2cc(OC)c(OC)c(OC)c2)o1 — higher, 93.2%
- O=C(CN1CCN(C(=O)c2ccccc2)CC1)Nc1ncc(Br)cc1Br — higher, 84.8%
- O=C(c1ccc2c(c1)OCCO2)C1CCN(C(=O)c2ccc(F)cc2)CC1 — higher, 99.9%
- Cc1cc2c(c(=O)n1CCc1ccccc1)C(C(C)C)C(C#N)=C(N)O2 (stereo not drawn) — higher, 92.8%
- Cc1cc(NC(=O)Cn2cnc3c(cnn3C(C)(C)C)c2=O)no1 — higher, 89.8%
- O=C(OCCCCN1C(=O)c2ccccc2C1=O)c1n[nH]c2ccccc12 — higher, 94.9%
- CCOC(=O)CSc1nnc(-c2ccccc2OC)o1 — higher, 106%
- O=C(Nn1cnnc1)c1cc2c(s1)CCCC2 — higher, 104%
- Cc1cc2nc(C3CCN(CC4COc5ccccc5O4)CC3)[nH]c2cc1C (stereo not drawn) — lower, 55.2%
- CCOc1ccc(S(=O)(=O)Nc2cccc(Cl)c2)cc1 — lower, 60.7%
- O=C(OCc1nnc(-c2ccccc2)o1)c1ccc2ccccc2n1 — higher, 90.1%
- COc1ccc(-c2nnc3sc(-c4c(OC)cccc4OC)nn23)cc1 — higher, 83.2%
- CC1=Nn2c(nnc2-c2cc(-c3ccccc3)n[nH]2)SC1 — higher, 84.4%
- COc1cccc(C2C(C#N)=C(N)OC3=C2C(=O)CCC3)c1OC(=O)c1ccco1 (stereo not drawn) — higher, 86.6%
- O=C(C1CC1)N1CCc2cc(S(=O)(=O)N(CCO)Cc3ccccc3)ccc21 — higher, 100%
- COc1ccc(Cl)cc1S(=O)(=O)n1cnc2ccccc21 — higher, 83.5%
- CCOC(=O)C(CC)Sc1nc2c(c(=O)[nH]c(=O)n2C)n1C/C=C(/C)Cl (stereo not drawn) — lower, 64.2%
- Cc1cc2c(c(=O)o1)C(Cc1ccccc1)C(C#N)=C(N)O2 (stereo not drawn) — lower, 77.2%
- Cc1nc2scc(-c3cccs3)c2c(=O)n1-n1cccc1 — higher, 84.8%
- Cc1cc(-n2c(C)cc(C(=O)CSc3nc4ccccc4c(=O)n3Cc3ccco3)c2C)no1 — higher, 89.7%
- N#Cc1c(NC(=O)c2ccc(Br)o2)n(-c2ccccc2)c2nc3ccccc3nc12 — higher, 85.5%
- CCC1C(=O)n2nc(-c3ccccc3)cc2N=C1C (stereo not drawn) — higher, 90.2%
- O=C(CN1C(=O)CSC1=O)N1CCc2ccccc2C1 — higher, 89.3%
- C1CCc2nnc(-c3nnc4n3CCCCC4)n2CC1 — higher, 86.4%
- O=C(CCCCCn1c(SCc2ccncc2)nc2ccccc2c1=O)NCc1ccco1 — higher, 87.6%
- CCSc1nnc(NC(=O)c2nn(C(C)C)c(=O)c3ccccc23)s1 — higher, 88.7%
- CN(C)c1ccc2c(c1)OC(N)=C(C#N)C2c1cccc(F)c1 (stereo not drawn) — lower, 75.7%
- CN(C)c1ccc(NC(=O)c2cc3c(=O)n4ccccc4nc3n2C)cc1 — higher, 83.8%
- CC(CN1CCN(C)CC1)OC(=O)c1ccc(Cl)cc1Cl (stereo not drawn) — higher, 88.2%
- COc1ccccc1Nc1ncnc2c1cnn2-c1cccc(C)c1 — higher, 84.5%
- NCCN1CCN(CCN)CC1 — higher, 81.4%
- CCOc1ccc2nc(NC(=O)CSc3nnnn3C3CCCCC3)sc2c1 — lower, 58.8%

Same assay, conditions: H69AR cells, CellTiter-Glo, 72 h; compound alone cytotoxicity; at 10 µM

Point of comparison: `CCOc1ccc2nc(NC(=O)CSc3nnnn3C3CCCCC3)sc2c1`, viability 63.5%. Against it:
- Cn1c(=O)c2c(nc(N3CCCCC3)n2CCSc2nc3ccccc3o2)n(C)c1=O — higher, 82.2%
- CCOC(=O)C1=C(C)N=c2s/c(=C\c3cccn3C)c(=O)n2C1c1cccc(OC)c1OC (stereo not drawn) — higher, 87.4%
- C=CCn1c(SCC(=O)O)nnc1-c1cccc(Cl)c1 — higher, 109%
- Cc1ccc(S(=O)(=O)N2CCC(C(=O)NCCN3CCCCCC3)CC2)cc1 — higher, 103%
- CCOC(=O)c1sc(N2C(=O)C(O)=C(C(=O)c3ccco3)C2c2ccccc2)nc1C (stereo not drawn) — higher, 84.2%
- COc1cc(C)nc(NS(=O)(=O)c2ccc(C)cc2)n1 — higher, 84.9%
- CCCCC(=O)Nc1nn(CCC)c2nc3ccccc3cc12 — higher, 96.1%
- CCCCCOC(=O)CSc1nnc(-c2cc(OC)c(OC)c(OC)c2)o1 — higher, 104%
- O=C(CN1CCN(C(=O)c2ccccc2)CC1)Nc1ncc(Br)cc1Br — higher, 77.9%
- O=C(c1ccc2c(c1)OCCO2)C1CCN(C(=O)c2ccc(F)cc2)CC1 — higher, 83.8%
- Cc1cc2c(c(=O)n1CCc1ccccc1)C(C(C)C)C(C#N)=C(N)O2 (stereo not drawn) — higher, 83.5%
- Cc1cc(NC(=O)Cn2cnc3c(cnn3C(C)(C)C)c2=O)no1 — higher, 91.9%
- O=C(OCCCCN1C(=O)c2ccccc2C1=O)c1n[nH]c2ccccc12 — higher, 101%
- CCOC(=O)CSc1nnc(-c2ccccc2OC)o1 — higher, 94.8%
- O=C(Nn1cnnc1)c1cc2c(s1)CCCC2 — higher, 102%
- Cc1cc2nc(C3CCN(CC4COc5ccccc5O4)CC3)[nH]c2cc1C (stereo not drawn) — higher, 77.8%
- CCOc1ccc(S(=O)(=O)Nc2cccc(Cl)c2)cc1 — lower, 18.8%
- O=C(OCc1nnc(-c2ccccc2)o1)c1ccc2ccccc2n1 — higher, 89.4%
- COc1ccc(-c2nnc3sc(-c4c(OC)cccc4OC)nn23)cc1 — higher, 75.9%
- CC1=Nn2c(nnc2-c2cc(-c3ccccc3)n[nH]2)SC1 — higher, 91.4%
- COc1cccc(C2C(C#N)=C(N)OC3=C2C(=O)CCC3)c1OC(=O)c1ccco1 (stereo not drawn) — higher, 99.7%
- CCN(C1CCCCC1)S(=O)(=O)c1ccc(OC)c(C)c1 — higher, 93.1%
- O=C(C1CC1)N1CCc2cc(S(=O)(=O)N(CCO)Cc3ccccc3)ccc21 — higher, 98.8%
- COc1ccc(Cl)cc1S(=O)(=O)n1cnc2ccccc21 — lower, 33.7%
- CCOC(=O)C(CC)Sc1nc2c(c(=O)[nH]c(=O)n2C)n1C/C=C(/C)Cl (stereo not drawn) — higher, 84.9%
- Cc1cc2c(c(=O)o1)C(Cc1ccccc1)C(C#N)=C(N)O2 (stereo not drawn) — higher, 98.7%
- Cc1nc2scc(-c3cccs3)c2c(=O)n1-n1cccc1 — higher, 99.3%
- Cc1cc(-n2c(C)cc(C(=O)CSc3nc4ccccc4c(=O)n3Cc3ccco3)c2C)no1 — higher, 93.8%
- N#Cc1c(NC(=O)c2ccc(Br)o2)n(-c2ccccc2)c2nc3ccccc3nc12 — higher, 85.2%
- CCC1C(=O)n2nc(-c3ccccc3)cc2N=C1C (stereo not drawn) — higher, 99%
- O=C(CN1C(=O)CSC1=O)N1CCc2ccccc2C1 — higher, 89.6%
- C1CCc2nnc(-c3nnc4n3CCCCC4)n2CC1 — higher, 93%
- O=C(CCCCCn1c(SCc2ccncc2)nc2ccccc2c1=O)NCc1ccco1 — higher, 74.6%
- CCSc1nnc(NC(=O)c2nn(C(C)C)c(=O)c3ccccc23)s1 — higher, 79.4%
- CN(C)c1ccc2c(c1)OC(N)=C(C#N)C2c1cccc(F)c1 (stereo not drawn) — lower, 34.7%
- CN(C)c1ccc(NC(=O)c2cc3c(=O)n4ccccc4nc3n2C)cc1 — higher, 80.3%
- CC(CN1CCN(C)CC1)OC(=O)c1ccc(Cl)cc1Cl (stereo not drawn) — higher, 102%
- COc1ccccc1Nc1ncnc2c1cnn2-c1cccc(C)c1 — higher, 95.4%
- NCCN1CCN(CCN)CC1 — higher, 93.7%
